This is a sample that favours compounds with a hit; in the whole collection about 8.9% have one here.
HPGD inh = blocks human HPGD enzyme activity; 150,000 compounds, 4.3% hits; purified HPGD, NADH fluorescence kinetic, PGE2 substrate; P15428; Potency, µM, actives largely listed as inhibitors; AID 894; active means well fitted inhibition curve with a large enough effect, not every such curve was filed as active; inconclusive means small, poorly fitted or top-dose-only effect, or another doubt; inactive means no such curve, though single readings can be large or run the other way
Target sequence (P15428 whole entry, looked up): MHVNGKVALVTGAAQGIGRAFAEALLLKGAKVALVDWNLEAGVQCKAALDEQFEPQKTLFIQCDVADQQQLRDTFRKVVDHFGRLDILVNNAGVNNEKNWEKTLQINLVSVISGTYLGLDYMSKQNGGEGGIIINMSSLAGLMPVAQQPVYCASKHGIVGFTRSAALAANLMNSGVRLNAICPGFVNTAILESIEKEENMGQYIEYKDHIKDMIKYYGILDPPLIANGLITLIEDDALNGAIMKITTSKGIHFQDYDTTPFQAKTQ
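NADH formation kinetics: reaction with 30 uM PGE2 and 1 mM NAD+ (final), 20 nM enzyme, Tris-HCl pH 8 with Tween 20, after 15 min compound preincubation at room temperature. Fluorescence change, last versus first of five reads.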
IMPase inh = cell-permeable inhibitors of inositol monophosphatase (IMPase); P97697; CHO-M1 cells, IP1 accumulation, HTRF TR-FRET ratio; 120,000 tested, under 10 active; inhibition (IP1 accumulation), % at 46.1 µM; active means well fitted curve in the direction sought with a large enough effect in the signal ratio, not every such curve was filed as active; inconclusive means small, poorly fitted or top-dose-only effect, or a change in a side signal; inactive means no such curve, though single readings can be large or run the other way; the % refers to the signal ratio;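 further: cells stimulated with carbachol in lithium chloride buffer; higher means more IMPase inhibition seen as more IP1 and lower FRET ratio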
Target sequence (P97697 whole entry, looked up): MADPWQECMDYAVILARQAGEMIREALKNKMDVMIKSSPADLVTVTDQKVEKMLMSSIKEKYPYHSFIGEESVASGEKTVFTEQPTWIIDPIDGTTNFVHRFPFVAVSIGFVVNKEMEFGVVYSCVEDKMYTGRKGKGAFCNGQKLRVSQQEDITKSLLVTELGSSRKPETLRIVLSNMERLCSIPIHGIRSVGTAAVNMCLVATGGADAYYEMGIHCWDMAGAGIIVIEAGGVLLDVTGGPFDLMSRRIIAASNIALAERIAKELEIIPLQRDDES
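Measured: the HTRF emission ratio (665/620 nm) plus the 620 nm donor channel, each fitted to the Hill equation to give AC50. Cells were CHO-M1 given compounds up to 46 uM and a 30 min carbachol stimulation at 37C.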
NPSR antagonist = blocks cAMP signaling of the human neuropeptide S receptor. Q6W5P4. CHO-NPSR cells, cAMP TR-FRET, antagonist mode. Potency, µM (doses to about 38.3 µM), usual class: inhibitors. 220,000 compounds, 1% hits; further: nearly all actives have a fitted effect of over 50% in size
IMPase Li inh = membrane-permeable IMPase blocker, potentiated with lithium. CHO-M1 cells, IP1 TR-FRET (IP-One), carbachol + lithium. AID 1457. 210,000 compounds, 0.35% hits. Potency, µM (titrated, usually from 59.4 µM), most hits filed as inhibitors;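 further: IP1 builds up when IMPase is blocked and the TR-FRET signal falls; nearly all actives have a fitted effect of over 50% in size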
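Readout is a homogeneous TR-FRET IP1 immunoassay (Ex 320, Em 665 and 620), where raised cytosolic IP1 lowers signal. Cells were CHO-M1 treated 30 min at 37C with test compounds plus a little lithium; AC50 values came from Hill-equation fitting.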
ALDH1A1 inh = blocks purified human ALDH1A1 activity. 220,000 compounds, 7.3% hits. Purified ALDH1A1, NADH fluorescence, propionaldehyde substrate. Potency, µM (titrated, usually from 75.3 µM), most hits filed as inhibitors. P00352; active means well fitted inhibition curve with a large enough effect, not every such curve was filed as active; inconclusive means small, poorly fitted or top-dose-only effect, or another doubt; inactive means no such curve, though single readings can be large or run the other way
12-hLO inh = blocks human 12-lipoxygenase activity. purified 12-hLO, xylenol orange hydroperoxide absorbance. Potency, µM (doses to about 57.1 µM), actives largely listed as inhibitors. 150,000 compounds, 0.12% hits; further: nearly all actives have a fitted effect of over 55% in size
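Hydroperoxide formation by human 12-lipoxygenase from 40 uM arachidonic acid was followed colorimetrically via ferric-xylenol orange complex, using the 573/405 nm absorbance ratio. Enzyme concentration was 150 nM, with 30 min reaction at room temperature.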
Numbers stand for hits; – = inactive; ? = inconclusive; · = no result shown. Unless noted, the call rests on the fitted dose curve; in most records, active means well fitted curve in the direction sought with a large enough effect; inconclusive means small, poorly fitted or top-dose-only effect, or another doubt; inactive means no such curve, though single readings can be large; an effect the other way counts as inactive or inconclusive.

SMILES | HPGD inh | IMPase inh | NPSR antagonist | IMPase Li inh | ALDH1A1 inh | 12-hLO inh
O=S(=O)(NCC(c1cccnc1)N1CCOCC1)c1ccccc1 (centres undefined) | · | · | – | – | 25.1µM | ·
O=C(COc1ccc(Br)cc1)c1ccc2c(c1)CCCC2 | – | – | – | – | – | –
COc1ccc(COc2ccccc2C(=O)NCc2ccccc2)cc1F | 16µM | · | – | – | ? | –
CCCOC(=O)c1c(N)sc2c1CCC2 | – | ? | – | – | 28.2µM | –
Cn1cc(CN2C[C@]3(C)C[C@H]2CC(C)(C)C3)c(-c2ccc3c(c2)OCCO3)n1 | · | · | – | – | – | ·
Cc1ccc(-c2nc(CSCC(=O)N3CCN(C(=O)c4ccco4)CC3)c(C)o2)cc1 | – | – | – | – | 22µM | –
c1ccc2c(c1)CC1(CCCC1)n1nnnc1-2 | · | – | – | · | 13µM | –
CCOc1ccc(CC(=O)Nc2sc(Cc3ccccc3)cc2C(N)=O)cc1OCC | ? | – | ? | ? | ? | –
Cc1ccccc1Nc1nc(-c2sc(NC(=O)c3ccccc3)nc2C)cs1 | ? | – | – | – | 20µM | –
Cc1onc(-c2ccccc2Cl)c1C(=O)Nc1nnc(-c2cccc([N+](=O)[O-])c2)s1 | – | – | – | – | ? | –
COc1cc(C2C=C(C34CC5CC(CC(C5)C3)C4)NC(=S)N2)cc(OC)c1OC (centres undefined) | – | – | 10µM | – | 1.1µM | 11µM
Cc1ccc(C)c(NC(=O)COc2cccc3c2CCN(Cc2ccccc2C)C3=O)c1 | – | – | – | – | ? | –
COc1cccc(-n2nc(C#N)c(Cl)cc2=O)c1 | · | · | – | – | – | ·
CN1/C(=C/C(=S)NC(=O)C2(C)CC2(Cl)Cl)C(C)(C)c2ccccc21 (centres undefined) | · | · | – | – | 3.98µM | ·
O=C(CN1CCCCC1)Nc1cccc(Oc2ccccc2)c1 | 28.2µM | – | – | – | – | –
COc1ccccc1/C=C/C=N/n1c(-c2ccccc2)n[nH]c1=S | · | · | – | · | 28µM | ·
Cc1ccc(-c2nn(-c3ccccc3)cc2CN(Cc2ccccc2)C(=O)c2ccco2)o1 | – | – | ? | – | 11.2µM | –
c1ccc(CCc2nc(-c3cccnc3)no2)cc1 | – | – | – | – | – | –
O=C(COc1ccc(Cl)cc1)Nc1ccccc1C(=O)NCc1ccco1 | – | – | – | – | – | –
Cc1nc2ncnn2c(C)c1CCC(=O)NCCc1ccccc1 | – | – | – | – | – | –
O=C(NC(=S)Nc1ccc(N2CCOCC2)c(Cl)c1)c1cncc(Br)c1 | 22.4µM | · | – | – | 7.94µM | –
O=C(/C=C/c1cccc([N+](=O)[O-])c1)N1CC[C@@]2(O)CCCC[C@H]2C1 | · | · | – | · | · | ·
CC(=O)C1=C(C)NC(=S)NC1c1cc([N+](=O)[O-])ccc1O (centres undefined) | · | · | – | · | · | ·
O=c1cc(-c2c(F)c(F)c(F)c(F)c2F)oc2c(F)c(F)c(F)c(F)c12 | – | – | 3.16µM | – | ? | –
CCCC(C)NC(=O)c1ccc2[nH]c3c(c2c1)CC(C)CC3 (centres undefined) | · | – | – | · | 16µM | –
SMILES | HPGD inh | IMPase inh | NPSR antagonist | IMPase Li inh | ALDH1A1 inh | 12-hLO inh
CCN(CC)S(=O)(=O)c1ccc(C(=O)NC(=S)N(CCC#N)Cc2cccnc2)cc1 | · | · | – | – | ? | ·
CCCCn1c(NC(=O)c2ccco2)c(S(=O)(=O)c2ccc(C)cc2)c2nc3ccccc3nc21 | ? | · | – | ? | ? | –
O=C(/C(N=Nc1cccc(C(F)(F)F)c1)=C(/O)c1cccs1)C(F)(F)F | · | · | ? | · | – | ·
Cc1cccc(N/C=C(\[N+](=O)[O-])S(=O)(=O)c2ccccc2)c1C | · | · | – | – | 25.1µM | ·
CC(C)Cc1csc(NC(=O)c2ccc(F)cc2)c1C(=O)O | 25µM | · | – | – | – | –
CCOC(=O)c1[nH]c2ccc(OC)cc2c1NC(=S)N1CCN(c2ccccc2)CC1 | – | – | – | – | 25µM | –
C/C(=N\Nc1ccc(F)cc1)c1ccncc1 | – | · | – | – | 20µM | –
Cc1ccnc(NC(c2cc(C)ccc2O)c2ccc3cccnc3c2O)c1 (centres undefined) | · | – | · | · | · | ·
CCC12CN3CC(CC)(CN(C1)C3c1ccc(OC(C)C)cc1)C2=O (centres undefined) | – | – | – | – | – | –
COCCCNC(=O)Cn1nc(-c2ccc(C)cc2)ccc1=O | – | – | – | – | ? | –
CC1(C)Cc2ccccc2-c2c1c(=O)n(Cc1ccccc1)c1nnnn21 | – | – | ? | – | ? | –
CCOC(=O)/C(C#N)=C1/C=CNC(=O)N1 | – | – | – | – | ? | –
CCOP(=O)(OCC)/C(C#N)=C/c1c[nH]c2ccccc12 | · | · | – | · | – | ·
CCOc1ccc(C(=O)Nc2ccccc2NC(C)=O)cc1OCC | · | · | – | – | – | ·
O=C(COc1ccc(Br)cc1Cl)NC(=S)N1CCc2ccccc21 | ? | · | – | – | ? | –
CN1CCN(C2=C(Cl)C(=O)N(c3ccc(Cl)c(Cl)c3)C2=O)CC1 | – | – | – | – | 25µM | ?
COc1ccc(Cn2c(=O)sc3ccccc32)cc1 | – | – | – | – | – | –
CCC(CC)C(=O)Nc1cccc(C(=O)Nc2nccs2)c1 | – | – | – | – | – | –
O=C(Nc1cccnc1)c1ccccc1-c1nc(-c2ccccc2F)no1 | – | – | – | – | 11µM | –
O=c1cnc2cnc(N3CCNCC3)nc2n1CCc1ccccc1 | ? | · | · | – | ? | –
COc1ccc(CC(NC(C)=O)C(=O)NC2CCN(c3nnnn3-c3ccccc3)CC2)cc1OC (centres undefined) | · | · | – | – | 10µM | ·
CC(C)c1ccc(NC(=O)C(c2ccccc2)N2CCN(C(=O)c3ccco3)CC2)cc1 (centres undefined) | – | – | ? | – | 12.6µM | –
CCCCCC1=C2CNC(CCC)(C(=O)OC)C=C2C(C)C1=O (centres undefined) | – | · | · | – | 28.2µM | –
CCn1c(N)c(C(=O)NCCOC)sc1=S | ? | – | – | – | 25µM | –
COc1ccc(C(=S)N2CCCC2)cc1OC | – | – | – | – | – | –
O=C(O)COc1ccc2nsnc2c1Cl | ? | ? | 13µM | – | ? | –
CCOC(=O)c1nn(-c2ccccc2)c(C)c1C(C)=O | – | – | – | – | – | –
